Results on 18 compounds are retold here after PubChem BioAssay.

The subject of experiment [1] is Human papillomavirus type 1a protein E7 (residues 44-93). Description: HPV1a E7 fragment binders on microarrays, primary screen, biochemical, small-molecule microarray, residues 44-93, 635 nm fluorescence (AID 1108).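 Further: E7 fragment applied at 1 µg/mL in TBST for 1 h at 4 C; score combines spot fluorescence with its signal to noise ratio.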 To be noted: small-molecule microarray binding, fluorescence 635 nm; higher = more signal.
Experiment [2] in a line: modulators of HCV replicon luciferase signal, primary screen, HCV replication inhibitor project, Huh7 cells, luciferase reporter (AID 1109).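 Further: huh7 hepatoma cells harbouring a luciferase neomycin HCV replicon reporter; luciferase luminescence as measure of HCV replicon replication; test concentration not given here.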 As to conditions: 48 h, higher = more signal. A general note: Replicon systems follow genome replication, usually without infectious particles.
In experiment [3] the target is Left-right determination factor 2 (Homo sapiens) (UniProt O00292). Description: LEFTY2 binders on small-molecule microarrays, primary screen, biochemical, small-molecule microarray, 635 nm fluorescence scan (AID 1110). As to conditions: LEFTY2 binding, higher = more signal.
Experiment [4] concerns the target Calmodulin-1 (Homo sapiens) (UniProt P0DP23). Description: CALM1 binders on microarrays, EGTA buffer, profiling panel, biochemical, small-molecule microarray, Cy5-labelled CALM1 (AID 1111).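 Further: labelled calmodulin applied in Tris saline Tween buffer holding calcium plus EGTA and DTT.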 To be noted: Cy5-CALM1 binding fluorescence, higher = more signal.
Experiment [5] has the same target. Description: calcium-bound CALM1 binders on microarrays, profiling panel, artefact control for SMM control-protein annotation, biochemical, small-molecule microarray, Cy5-labelled CALM1, plus calcium (AID 1112).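 Further: score merges spot fluorescence with signal to noise from triplicate slides.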 As to conditions: Cy5-CALM1 binding fluorescence, higher = more signal.
Experiment [6] is described as follows: small-molecule microarray binders of probe aWnt5a, primary screen, biochemical, biotinylated probe, 635/667 nm fluorescence (AID 1113).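 Further: score merges 667 nm fluorescence intensity with signal-to-noise per printed feature.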 As to conditions: higher = more signal.
A short description of experiment [7]: small-molecule microarray binders of probe aShh, primary screen, biochemical, biotinylated probe, 635/667 nm fluorescence (AID 1114).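 Further: probe is biotin-labelled aShh protein from a stem cell growth factor screen; measures binding of labelled protein to compounds printed on the slide; score merges feature fluorescence at 667 nm with signal-to-noise.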 As to conditions: higher = more signal.
The nature of experiment [8]: small-molecule microarray binders of probe aNog, primary screen, biochemical, biotinylated probe, 635/667 nm fluorescence (AID 1115).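 Further: probe is biotinylated aNog protein used at 0.15 µg/mL for 1 h at 4 C; z-score combines 667 nm fluorescence of each spot with its signal to noise.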 As to conditions: higher = more signal.
Experiment [9] deals with Torsin-1A-interacting protein 1 (Homo sapiens) (UniProt Q5JTV8). Description: LAP1 binders from COS7 cell lysate, primary screen, small-molecule microarray, 635/667 nm fluorescence (AID 1116). As to conditions: COS7-hLAP1 lysate binding, 635 nm fluorescence, higher = more signal.
Experiment [10] addresses Alpha-bungarotoxin (Bungarus multicinctus) (UniProt P60615). The experiment is described as follows: alpha-bungarotoxin binders on microarray, profiling panel, artefact control for SMM control protein annotation, biochemical, small-molecule microarray, Alexa647 label, 635/667 nm fluorescence (AID 1117). To be noted: alpha-BTX-A647 binding fluorescence, higher = more signal.

SMILES strings stand for the structures.

Alpha-bungarotoxin (Bungarus multicinctus), sequence (P60615 whole entry, looked up): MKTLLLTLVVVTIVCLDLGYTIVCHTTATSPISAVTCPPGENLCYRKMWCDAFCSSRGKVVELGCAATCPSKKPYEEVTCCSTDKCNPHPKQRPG
Left-right determination factor 2 (Homo sapiens), sequence (O00292 whole entry, looked up): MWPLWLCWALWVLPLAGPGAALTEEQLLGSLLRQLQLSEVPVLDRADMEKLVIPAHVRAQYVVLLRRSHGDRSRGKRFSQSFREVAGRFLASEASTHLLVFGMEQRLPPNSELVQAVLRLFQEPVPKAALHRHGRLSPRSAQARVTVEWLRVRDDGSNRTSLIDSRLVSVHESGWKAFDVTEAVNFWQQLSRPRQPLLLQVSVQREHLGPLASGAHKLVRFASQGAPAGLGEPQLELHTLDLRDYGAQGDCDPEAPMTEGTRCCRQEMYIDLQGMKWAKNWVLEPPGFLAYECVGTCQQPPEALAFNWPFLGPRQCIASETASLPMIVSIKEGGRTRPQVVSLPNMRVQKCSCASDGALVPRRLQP
Torsin-1A-interacting protein 1 (Homo sapiens), sequence (Q5JTV8 whole entry, looked up): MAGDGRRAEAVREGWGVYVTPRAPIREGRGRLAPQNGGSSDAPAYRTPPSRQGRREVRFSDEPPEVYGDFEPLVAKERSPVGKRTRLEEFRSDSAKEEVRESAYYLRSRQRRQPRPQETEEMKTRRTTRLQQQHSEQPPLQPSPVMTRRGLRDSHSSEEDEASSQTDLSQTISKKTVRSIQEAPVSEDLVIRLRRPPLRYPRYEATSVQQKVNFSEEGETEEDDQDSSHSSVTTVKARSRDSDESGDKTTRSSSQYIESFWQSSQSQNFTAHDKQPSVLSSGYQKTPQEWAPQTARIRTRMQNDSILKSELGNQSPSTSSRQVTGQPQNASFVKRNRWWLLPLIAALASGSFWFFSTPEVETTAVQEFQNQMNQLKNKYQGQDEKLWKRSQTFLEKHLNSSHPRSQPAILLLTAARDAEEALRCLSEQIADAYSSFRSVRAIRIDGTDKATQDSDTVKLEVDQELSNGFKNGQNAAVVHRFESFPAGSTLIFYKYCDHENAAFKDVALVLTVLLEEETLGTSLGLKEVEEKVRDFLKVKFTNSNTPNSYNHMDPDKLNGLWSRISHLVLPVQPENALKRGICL

As to `COCCCNC(=O)[C@@]1(Sc2ccc(C)cc2)CC(=O)N(C2Cc3ccccc3C2)[C@@H]1c1ccc(CO)cc1`, the composite z-score in [1] was 0.52; in experiment [3], -1.15; in experiment [4], -0.176; in experiment [5], -0.0232; in [6], -0.227; in experiment [7], -0.2. The values for the composite z-score in [8], in experiment [9] and in [10] were 0.551, 0.423 and -0.715, respectively. Besides, the z-score in experiment [2] is -0.849.
In the case of `[N-]=[N+]=Nc1ccccc1[C@@H]1OC(c2ccc(OCCCO)cc2)=N[C@]1(Cc1ccccc1)C(=O)O`, the composite z-score is 1.4 in experiment [1]; -0.529 in experiment [3]; 1.57 in [4]; 0.886 in experiment [5]; 0.0391 in experiment [6]; 0.0659 in experiment [7]. The composite z-score in experiment [8] amounted to 0.135; in [9], 1.35; in experiment [10], 1.7. Further, the z-score in experiment [2] was found to be 0.848.
On to `CN(C)C(=O)[C@@]1(Cc2ccccc2)N=C(c2ccc(OCCCO)cc2)O[C@H]1c1ccccc1`, for which the composite z-score in experiment [1] was 0.508; in experiment [3], -0.469; in [4] it was 1.58; in experiment [5] it was 0.972; in [6] it was 0.217; in experiment [7] it was 0.0654. Further, the figures for the composite z-score in [8], in experiment [9] and in [10] were -0.332, 1.44 and 0.907, respectively. In [2], the z-score was -1.76.
On to `C=CCC(OC(C)=O)[C@@H]1[C@@H](N(Cc2cccc3ccccc23)C(=O)Cc2ccc(F)cc2)c2cc(OCCCO)ccc2N1C(=O)c1ccc2ccccc2c1` (stereo not given in full), for which the composite z-score in experiment [1] was 0.408; in experiment [3], 0.171; in experiment [4] it was -0.0876; in experiment [5] it was 0.441; in experiment [6], -0.124; in experiment [7], -0.0626. Moreover, the composite z-score in [8] was -0.17; in experiment [9] it was -0.0393; in experiment [10], 0.0927. Besides, the z-score in experiment [2] was -0.204.
On to `C=C(/C(=C/C[C@H](OC(C)=O)c1ccc(CO)o1)c1cnc2ccccc2c1)C(C)C`, for which the composite z-score in [1] is 1.43; in experiment [3], 0.552; in experiment [4], 1.4; in experiment [5] it was -0.24; in [6], -0.0643; in experiment [7], 0.149. Also, the figures for the composite z-score in experiment [8], in experiment [9] and in experiment [10] were 0.33, 1.07 and 2.15, respectively. Besides, the z-score in experiment [2] is -2.23.
Regarding `C=CCN1C(=O)[C@]2(CCC(=O)OC(C)(C)C)N=C(c3ccc(OCCCO)cc3)O[C@@H]2c2ccccc21`, the composite z-score in experiment [1] was 0.841; in experiment [3], 0.272; in experiment [4], 1.23; in experiment [5], -0.0414; in [6], -0.0441; in [7], 0.131. Further, the composite z-score in experiment [8] is -0.292; in [9], 0.423; in experiment [10], 1.38. This compound also registered a z-score in experiment [2] of -2.91.
With `C=CC[C@H](OC(=O)Nc1ccc(SC)cc1)c1ccc(O)c2ccccc12`, the composite z-score in experiment [1] was 1.4; in experiment [3], 0.679; in [4], 1.28; in [5] it was 0.411; in experiment [6], -0.0819; in experiment [7] it was 0.23. For the same compound, the composite z-score is -0.134 in experiment [8], 0.986 in [9] and 1.78 in [10]. For the same compound, in [2], the z-score is -4.92.
For `COC(=O)[C@@]1(Cc2ccc(F)cc2)[C@H]2c3cc(C(=O)N(C)C)n(CCc4ccc(OC)c(Br)c4)c3C[C@H]2CN1C(=O)c1ccccc1`, the composite z-score in experiment [1] was 0.971; in [3], -0.392; in experiment [4], 0.314; in experiment [5] it was 0.535; in experiment [6] it was 1.19; in [7] it was 0.289. In addition, the figures for the composite z-score in [8], in experiment [9] and in experiment [10] were 2.8, 0.589 and 0.653, respectively. This compound returned a z-score in experiment [2] of -3.74.
As to `COC(=O)[C@@]1(Cc2ccccc2)[C@H]2c3cc(C(=O)N4CCCC4)n(CCc4ccccn4)c3C[C@H]2CN1C(=O)c1ccccc1`, the composite z-score in experiment [1] was 1.43; in experiment [3], -0.204; in experiment [4] it was 2.13; in experiment [5], 0.842; in [6] it was -0.0776; in [7] it was -0.353. For the same compound, the composite z-score amounted to 1.84 in experiment [8], 2.53 in [9] and 0.298 in experiment [10]. In experiment [2], this compound registered a z-score of -1.65.
On to `CCOC(=O)C[C@H]1[C@H](OC(=O)c2ccc(C(=O)c3ccccc3)cc2)[C@@H](NC(=O)c2ccc3ccccc3n2)c2cc(OCCCO)ccc2N1C(=O)Cc1ccc(OC)cc1`, for which the composite z-score in [1] was 0.947; in [3] it was 0.471; in experiment [4], 1.08; in experiment [5], 0.0823; in [6], -0.202; in [7] it was 0.0115. Besides, the composite z-score in [8] was -0.259; in [9], -0.0179; in experiment [10] it was -0.0434. This compound registered a z-score in [2] of 0.361.
For `CC(C)NC(=O)[C@@]1(c2ccc([N+](=O)[O-])cc2)CC(=O)N(C2CCCCC2)[C@@H]1c1ccc(CO)cc1`, the composite z-score in experiment [1] was 1.46; in experiment [3] it was -0.016; in [4], -0.0034; in experiment [5] it was -0.0027; in [6] it was 0.0115; in experiment [7], -0.553. For the same compound, the composite z-score in [8] turned out to be 0.275; in experiment [9], 2.08; in [10] it was 0.621. In [2], this compound came in with a z-score of -0.778.
`COc1cccc(C)c1NC(=O)O[C@H]1[C@H](OC(=O)Nc2ccc3c(c2)OCO3)[C@@H](OC(=O)Nc2ccc3c(c2)OCO3)[C@@H](OC)O[C@@H]1CO`: the composite z-score is 1.42 in [1]; 0.794 in experiment [3]; 0.108 in experiment [4]; -1.04 in experiment [5]; 0.0973 in [6]; 0.149 in experiment [7]. Moreover, the composite z-score in experiment [8] was -0.0899; in [9] it was 1.5; in experiment [10], 0.869. The z-score in experiment [2] is 0.658.
For `CC(C)N1C(=O)C[C@@](C(=O)O)(c2ccc([N+](=O)[O-])cc2)[C@H]1c1ccc(CO)cc1`, the composite z-score in experiment [1] is 0.48; in experiment [3], -1.14; in experiment [4] it was 0.233; in experiment [5] it was 0.432; in experiment [6], -0.118; in [7], -0.153. Besides, the results for the composite z-score in experiment [8], in experiment [9] and in [10] were -0.409, 0.335 and -0.315, respectively. Besides, in [2], the z-score is 0.253.
With `COc1cc(NN2C(C(O)c3cc(OC)c(OC)c(OC)c3)C=CC3C(=O)N(C)C(=O)C32)cc(OC)c1OC` (stereo not given), the composite z-score is 1.09 in experiment [1]; -0.229 in experiment [3]; 1.34 in [4]; 0.278 in [5]; 0.0599 in [6]; 0.23 in experiment [7]. Besides, the composite z-score in experiment [8] came out at 0.849; in experiment [9], 0.904; in [10], 1.24. The compound also had a z-score in experiment [2] of -0.336.
`C=CCC(OC(C)=O)[C@@H]1[C@@H](N(Cc2ccc(-c3cccc(C(F)(F)F)c3)o2)C(=O)Cc2ccc(OC)cc2)c2cc(OCCCO)ccc2N1C(=O)c1ccc(-c2ccccc2)cc1` (stereo not given in full): the composite z-score is -0.433 in [1]; -0.164 in [3]; -0.364 in [4]; -0.341 in experiment [5]; 0.0079 in experiment [6]; -0.0793 in experiment [7]. Moreover, the composite z-score in [8] was -0.577; in experiment [9], -0.205; in experiment [10], 1.13. Moreover, in experiment [2], the z-score amounted to 0.278.
`CC1=C2[C@@H](CCc3ccccc3)OB(O)C[C@@H]2[C@@H]2C(=O)N(Cc3ccccc3)C(=O)[C@@H]2C1`: the composite z-score is -0.125 in experiment [1]; 0.809 in experiment [3]; -0.122 in experiment [4]; -0.605 in experiment [5]; -0.0869 in [6]; -0.0709 in [7]. For the same compound, the composite z-score in [8] is -0.314; in experiment [9], 0.59; in experiment [10] it was 0.659. Besides, in [2], the z-score was -0.873.
`CC(C)NC(=O)[C@@]1(C)c2ccccc2C(=O)N(Cc2ccc(OC(F)(F)F)cc2)[C@H]1c1ccc(CO)cc1`: the composite z-score was 0.0959 in experiment [1]; -1.49 in experiment [3]; -0.43 in experiment [4]; 0.495 in [5]; -0.124 in experiment [6]; -0.0833 in experiment [7]. The composite z-score in experiment [8] was -0.472; in experiment [9], -0.284; in [10] it was -0.94. This compound returned a z-score in experiment [2] of -0.706.
Turning to `CCCCC(=C=CC[C@H](O)c1ccc(OCCO)cc1)CCO`, the composite z-score is 0.656 in experiment [1]; -0.917 in [3]; -0.333 in experiment [4]; -0.404 in experiment [5]; -0.124 in [6]; -0.154 in [7]. Besides, the composite z-score was -0.0007 in [8], 0.92 in experiment [9] and -0.322 in [10]. For the same compound, in experiment [2], the z-score is -1.1.
